Experimental findings from the antibiotic and cytotoxicity screens of Wong et al. (2023) are described below.

About 3,300 (8.5%) of roughly 39,000 compounds were called active. Shown is part of a subset that was picked to be rich in actives.

The test system of this assay is HepG2. Briefly: cytotoxicity call (relative viability < 0.9). Particulars: 10 µM.
For the compound `Cc1ccc(OC(=O)n2c3ccccc3c3ccccc32)cc1`, the cytotoxicity call was “inactive”.

With `C[C@@H]1CN([C@@H](C)CO)C(=O)Cc2cc(NC(=O)CCN3CCOCC3)ccc2O[C@H]1CN(C)C(=O)Nc1ccc2c(c1)OCO2`, the cytotoxicity call is “inactive”.

Consider `C[C@H](CO)N1C[C@H](C)[C@H](CN(C)C(=O)Nc2ccccc2C(F)(F)F)OCc2ccccc2-c2c(n(C)c3ccccc23)C1=O`, for which the cytotoxicity call is “inactive”.

With `C[C@@H]1CN([C@@H](C)CO)C(=O)Cc2cc(NC(=O)Nc3cccc4ccccc34)ccc2O[C@H]1CN(C)Cc1ccc(C(F)(F)F)cc1`, the cytotoxicity call is “inactive”.

With `C[C@@H]1CCCCO[C@@H](CN(C)C(=O)Cc2ccccc2)[C@@H](C)CN([C@H](C)CO)C(=O)c2cc(NC(=O)Nc3ccc(F)cc3)ccc2O1`, the cytotoxicity call was “inactive”.

For `C[C@@H]1CN([C@@H](C)CO)C(=O)c2c(c3ccccc3n2C)-c2ccccc2CO[C@@H]1CN(C)Cc1ccc(C(F)(F)F)cc1`, the cytotoxicity call was “inactive”.

In the case of `C[C@@H]1CN([C@H](C)CO)C(=O)c2cc(NC(=O)Nc3ccccc3)ccc2O[C@@H](C)CCCCO[C@@H]1CN(C)S(=O)(=O)c1ccccc1`, the cytotoxicity call is “inactive”.

For the compound `CN1CCN(C(=O)C[C@H]2CC[C@H]3[C@@H](COC[C@H](O)CN3CC3CCCC3)O2)CC1`, the cytotoxicity call is “inactive”.

Turning to `Cc1ccc(S(=O)(=O)Nc2cccc3c2O[C@H](CN(C)Cc2ccc(-c4ccccc4)cc2)[C@@H](C)CN([C@@H](C)CO)C3=O)cc1`, the cytotoxicity call was “inactive”.

As for `CC(C)NC(=O)N(C)C[C@@H]1Oc2ccc(NC(=O)Nc3ccc4c(c3)OCO4)cc2C(=O)N([C@@H](C)CO)C[C@@H]1C`, the cytotoxicity call was “active”.

On to `O=C(CCCCC(=O)N/N=C/[C@H](O)[C@@H](O)[C@H](O)CO)NO`, for which the cytotoxicity call was “inactive”.

`C[C@H]1CC/C=C\[C@H]2O[C@@]34C=CCN(CCN5CCOCC5)C(=O)[C@H]3N(CCCO)C(=O)[C@@H]4[C@@H]2C(=O)O1`: the cytotoxicity call was “inactive”.

Turning to `C[C@@H]1CC=CC[C@@H](c2cccc(Cl)c2)NC(=O)[C@H](Cc2ccccc2)N(C)C(=O)c2ccccc2O1`, the cytotoxicity call was “inactive”.

With `C[C@H](CO)N1C[C@H](C)[C@H](CN(C)CC2CCCCC2)Oc2ccc(NC(=O)Nc3cccc4ccccc34)cc2CC1=O`, the cytotoxicity call was “inactive”.

As to `CNC[C@@H]1OCCCC[C@@H](C)Oc2ccc(NC(=O)c3ccncc3)cc2C(=O)N([C@@H](C)CO)C[C@H]1C`, the cytotoxicity call is “inactive”.

On to `Cc1noc(C)c1S(=O)(=O)Nc1ccc2c(c1)CC(=O)N([C@H](C)CO)C[C@@H](C)[C@H](CN(C)S(=O)(=O)c1ccc(Cl)cc1)O2`, for which the cytotoxicity call was “inactive”.

In the case of `Cc1ccc(S(=O)(=O)Nc2ccc3c(c2)C(=O)N([C@H](C)CO)C[C@@H](C)[C@@H](CN(C)S(=O)(=O)c2ccc(Cl)cc2)OCCCC[C@@H](C)O3)cc1`, the cytotoxicity call is “inactive”.

With `C[C@H]1CCCCO[C@@H](CN(C)S(=O)(=O)c2ccc(F)cc2)[C@@H](C)CN([C@@H](C)CO)C(=O)c2cc(NC(=O)Nc3ccc(F)cc3)ccc2O1`, the cytotoxicity call is “inactive”.

Turning to `COc1ccc(-c2cn3cc(C(=O)NCC(N)=O)nc3c(=O)n2CC2CC2)c(F)c1`, the cytotoxicity call is “inactive”.
